A short description of test [1]: AP1 Signaling Pathway (AID 357; active = well fitted curve in either direction with a large enough effect, not every such curve was filed as active; also: % is scaled to controls: 0 for no effect and ±100 for the full control effect). The note with it: ME-180 AP-1-bla reporter, EGF-induced, beta-lactamase ratio, 5 h; at 7.69 µM (top of the series) unless noted. Put shortly: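 First, ME-180 AP-1-bla cells were cultured overnight at 37 °C in low-serum Opti-MEM. Next, titrated compounds with EC50 EGF were incubated 5 hours. Finally, CCF4 was added for 2.5 hours and the 460/530 nm ratio recorded.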

Test [2] in a line: NFAT Signaling Pathway (AID 444; active = well fitted curve in either direction with a large enough effect, not every such curve was filed as active;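 also: carbachol stimulus at about its EC50 of 1 µM final; % is scaled to controls: 0 for no effect and ±100 for the full control effect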). Conditions: Jurkat NFAT-bla M1, carbachol, beta-lactamase ratio, 5 h; at 7.69 µM (top of the series) unless noted. Put shortly:
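Read-out: CCF4 FRET ratio (460 nm/530 nm) after 1 h RT dye loading, used for %activity and AC50 from titration series. Cells: Jurkat NFAT-β-lactamase/M1 line, treated with compound plus 1 uM carbachol for 5 h, 37 °C.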

Test [3] is described as follows: Stat Signaling Pathway (AID 446; active = well fitted curve in either direction with a large enough effect, not every such curve was filed as active;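 also: ME-180 cervical cancer cells given 40 pM IL-6 alongside compound; SIE-controlled beta-lactamase reporter measured as 460/530 nm FRET emission ratio; % is scaled to controls: 0 for no effect and ±100 for the full control effect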). The note with it: ME-180 (cervical carcinoma) SIE beta-lactamase reporter, IL-6 stimulated, 5 h; at 7.69 µM (top of the series) unless noted. Put shortly:
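Normalization used AC90 stimulation (300 pM IL-6) and AC90 inhibition (125 nM pan-JAK inhibitor at 40 pM IL-6). The underlying signal is SIE-driven beta-lactamase in ME-180 cells after 5 h IL-6 exposure with compound.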

Test [4] concerns the target Glucocorticoid receptor (Homo sapiens) (UniProt P04150). Nature of the test: GR-GFP Redistribution (AID 450;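 active = compounds whose dose series gives a full or clear partial fitted curve of increased nuclear translocation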; also: potency is read from the fitted curve at half-maximal effect). Conditions: U2OS GR-GFP nuclear translocation, laser cytometry, 2 h.
Test [5] has as its target Mitogen-activated protein kinase 10 (Mus musculus) (UniProt Q61831). Nature of the test: JNK3 AlphaScreen Assay (AID 530; active = well fitted curve in either direction with a large enough effect, not every such curve was filed as active;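 also: kinase came from lysate of stimulated human HepG2 cells; signal reports phosphorylation of biotinylated GST-cJun 1-79 at Ser73 with 10 µM ATP; % is scaled to controls: 0 for no effect and ±100 for the full control effect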). The essentials:
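Kinase buffer: 20 mM Tris-HCl pH 7.6, 10 mM MgCl2, 1 mM DTT, 0.1 mM Na3VO4, 0.01% Tween-20; ATP 10 uM. Substrate biotin-GST-cJun(1-79), enzyme from activated HepG2 lysates. Detection by Ser73 phospho-antibody AlphaScreen.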
(Alpha assays give light when donor and acceptor beads are brought close together.)

Test [6] concerns the target Cytochrome P450 2C19 (Homo sapiens) (UniProt P33261). In words: qHTS Assay for Inhibitors and Substrates of Cytochrome P450 2C19 (AID 899). Also: potency is read from the fitted curve at half-maximal effect; nearly all actives have a fitted effect of over 60% in size. Put shortly: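 5nM enzyme + 10uM Luciferin-H EGE (=KM), 50mM KPO4; cpd pin-transferred, 10 min 37C; NADPH regen, 60 min 37C; stopped w/ luciferin detection reagent, 20 min; luminescence. Normalized to 57uM ketoconazole (AC100).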
For orientation: In qHTS, concentration-response curves come from the screen itself.

The nature of test [7]: Confirmation and Secondary Assay for Modulators of Hemoglobin Beta Chain Splicing at IVS2 654 locus (AID 910).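 Also: HeLa cells stably carrying EGFP split by mutant beta-globin IVS2-654 intron; per-well total GFP intensity by laser scanning cytometry after 2-day treatment; % of control where 0% means no effect.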 The essentials:
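Readout: per-well total peak green fluorescence (488 nm ex, 500–520 nm em) from objects 5–250 µm, reflecting correct splicing of an EGFP-654 reporter. Compounds were applied for 2 days at 37 °C to overnight-plated HeLa EGFP-654 cells; controls were DMSO and 500 nM IVS2-654 PNA.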

Test [8] can be described thus: Confirmation and Secondary Assay for Modulators of Hemoglobin Beta Chain Splicing at IVS2 705 locus (AID 930).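 Also: HeLa cells stably expressing the EGFP-705 splicing reporter; GFP fluorescence per well restored by corrected splicing of the IVS2-705 intron in EGFP; % of control where 0% means no effect.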 Put shortly: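 Per-well GFP, captured at 1 x 8 µm resolution with 488 nm excitation, served as the read-out for HeLa EGFP-705 cells incubated 2 days with test compound versus DMSO.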
Test [9] addresses Ubiquitin carboxyl-terminal hydrolase 1 (Homo sapiens) (UniProt O94782). In words: Inhibitors of USP1/UAF1: Pilot qHTS (AID 504865).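 Also: rhodamine fluorescence freed from ubiquitin-rhodamine substrate followed over time; top concentration of the series differs between compounds; % is scaled to controls: 0 for no effect and ±100 for the full control effect; nearly all actives have a fitted effect of over 35% in size.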 The essentials: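 Enzyme-free wells gave the negative control, while test wells held 1nM USP1/UAF1 preincubated with compound for 15 min at room temperature. Ub-Rho at 150nM final started the reaction, and fluorescence at 480/540 nm was recorded kinetically.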

Test [10] concerns the target Calcium and integrin-binding protein 1 (Homo sapiens) (UniProt Q99828). In words: Primary qHTS for Identification of Calcium Integrin Binding Protein 1 (CIB1) Competitor (AID 1508620). The essentials:
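CIB1-GST (1 uM final) and compound incubated 15 min at room temperature before adding FITC-alphaIIb peptide tracer (100 nM final). Competition for binding read by fluorescence polarization (ex 480, em 540) after another 15 min at room temperature.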

A short description of test [11]: Primary qHTS for small molecule stabilizers of the endoplasmic reticulum resident proteome: Secreted ER Calcium Modulated Protein (SERCaMP) assay (AID 1508630). Also: % is scaled to controls: 0 for no effect and ±100 for the full control effect. Put shortly: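 The SH-SY5Y reporter protocol was run at 3 concentrations up to 38.3 uM (primary) or 11 concentrations (follow-up): 16 h compound, 100 nM thapsigargin for 4 h, then extracellular luciferase luminescence.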

In test [12] the target is Lysosomal acid glucosylceramidase (Homo sapiens) (UniProt P04062). Nature of the test: Glucocerebrosidase-p2 (AID 348; in the data active = potency below about 10 µM; also: potency is read from the fitted curve at half-maximal effect). Conditions: purified GBA, blue fluorogenic substrate, 40 min. The essentials:
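Normal human glucocerebrosidase (0.2 nM) with blue fluorogenic substrate (80 uM final) in citrate/phosphate pH 5.9 with 10mM sodium taurocholate, 0.01% tween-20; 40 min RT, NaOH/glycine stop; fluorescence Ex 365/Em 440; AC50 from a titration from 0.6 nM upwards.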

For test [13], the target named is Cytochrome P450 1A2 (Homo sapiens) (UniProt P05177). Nature of the test: p450-cyp1a2 (AID 410; calls by dose curve;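 also: -100% = full effect of reference inhibitor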). The essentials:
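20nM CYP1A2, 100uM Luciferin-ME (=Km), 100mM KPO4; cpd 10 min RT; +NADPH regen, 60 min RT; stop/detect 20 min; luminescence. Normalized to furafylline 57 uM = full inhibition.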

The target in test [14] is 3',5'-cyclic-AMP phosphodiesterase 4B (Homo sapiens) (UniProt Q07343). In words: qHTS Assay for Inhibitors of PDE-IV (AID 607; active = well fitted activation curve with a large enough effect in the main read-out, with a control signal flat, not every such curve was filed as active; also: % of control where 0% means no effect). Put shortly:
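HEK293 ACTOne cells with CNG channel (1000/well), endogenous PDE4; membrane potential dye, compounds up to 22.9 uM final. Fluorescence Ex 535/Em 590; RO 20-1724 (100 uM final) as reference.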

Test [15] addresses Cytochrome P450 2D6 (Homo sapiens) (UniProt P10635). Nature of the test: qHTS Assay for Inhibitors and Substrates of Cytochrome P450 2D6 (AID 891). Also: potency is read from the fitted curve at half-maximal effect; nearly all actives have a fitted effect of over 60% in size. The essentials:
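Luminescent read-out of luciferin formed by 5 nM human CYP2D6 demethylating 30 uM Luciferin-ME EGE (Km level) over 60 min at room temperature after NADPH regeneration addition. Data normalized to full inhibition by 1.43 uM quinidine.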

Test [16] can be described thus: qHTS profiling for inhibitors of Plasmodium falciparum (3D7) proliferation (AID 743322).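 Also: infected erythrocytes exposed to compound for 72 h before lysis; 100% = DMSO vehicle wells and 0% = 0.29 µM artemisinin.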 The note with it: P. falciparum 3D7 proliferation; at 28.7 µM (top of the series). The essentials: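 Parasite DNA was quantified by SYBR Green I fluorescence (ex 485, em 535 nm) after overnight lysis in saponin/Triton buffer at room temperature. Cultures at 0.3% parasitemia and 2.5% hematocrit were first exposed to compound for 72 h at 37 C; signals were normalised to artemisinin (0.29 uM) and vehicle wells.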

Test [17] can be described thus: qHTS profiling for inhibitors of Plasmodium falciparum (HB3) proliferation (AID 743324).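 Also: 100% = DMSO vehicle wells and 0% = artemisinin-treated control wells.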 The note with it: Plasmodium falciparum HB3 blood-stage proliferation; at 28.7 µM (top of the series). Put shortly: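 SYBR Green fluorescence (485 ex/535 em) of lysed cultures, incubated overnight at room temperature in the dark, quantifies parasite DNA. Infected erythrocytes at 0.3% parasitemia and 2.5% hematocrit were exposed 72 h; values normalized to DMSO and 0.29 uM artemisinin controls.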

Test [18] deals with N-terminal Xaa-Pro-Lys N-methyltransferase 1 (Homo sapiens) (UniProt Q9BV86). Nature of the test: Confirmatory qHTS for Inhibitors of N-terminal methyltransferase 1 (NTMT1): MTaseGlo Assay (AID 1645874). Also: nearly all actives have a fitted effect of over 65% in size. Also: potency is read from the fitted curve at half-maximal effect.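 As to activity change, negative = inhibition: luminescence from SAH made as NTMT1 methylates SPKRIA peptide using SAM; 0% = DMSO control and -100% = no-enzyme control.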 The essentials: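 Inhibition was derived from luminescence after SAH-to-ATP conversion, scaled between no-enzyme and DMSO wells, then fitted by 4-parameter Hill. Conditions: 125 nM NTMT1, 100 uM SAM, 1 uM SPKRIA, 30 min RT.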
Sequence of N-terminal Xaa-Pro-Lys N-methyltransferase 1 (Homo sapiens) (Q9BV86 whole entry, looked up): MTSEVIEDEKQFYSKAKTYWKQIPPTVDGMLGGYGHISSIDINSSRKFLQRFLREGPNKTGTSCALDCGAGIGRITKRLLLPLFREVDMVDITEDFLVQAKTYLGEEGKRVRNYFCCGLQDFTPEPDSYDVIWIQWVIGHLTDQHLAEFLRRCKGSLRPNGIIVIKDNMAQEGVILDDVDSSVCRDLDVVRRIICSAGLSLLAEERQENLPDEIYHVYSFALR

Test [19] deals with Glutathione peroxidase 1 (Homo sapiens) (UniProt P07203). Nature of the test: Primary qHTS Assay for Inhibitors of Recombinant Selenoprotein Glutathione Peroxidase 1 (GPX1) (AID 1845191). Also: % is scaled to controls: 0 for no effect and ±100 for the full control effect; nearly all actives have a fitted effect of over 65% in size. Put shortly:
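NADPH consumption tracked by fluorescence at 340/450 nm between t=0 and t=15 min, room temperature. Final mix: 10 nM GPX1, 100 nM glutathione reductase, 1 mM GSH, 0.5 mM NADPH, 0.5 mM cumene hydroperoxide, 0.01% BSA; 30 min compound–enzyme preincubation.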

Records with an inconclusive call do not appear. The source made the active and inactive calls. Unless noted, calls follow the shape of the dose curve; as a rule, active = well fitted curve in the direction sought with a large enough effect; inconclusive = small, poorly fitted or top-dose-only effect, or another doubt; inactive = no such curve, though single readings can be large; an effect the other way counts as inactive or inconclusive. Some results are limits rather than exact numbers.

These results are taken from PubChem BioAssay (NCATS).

Sequence of Calcium and integrin-binding protein 1 (Homo sapiens) (Q99828 whole entry, looked up): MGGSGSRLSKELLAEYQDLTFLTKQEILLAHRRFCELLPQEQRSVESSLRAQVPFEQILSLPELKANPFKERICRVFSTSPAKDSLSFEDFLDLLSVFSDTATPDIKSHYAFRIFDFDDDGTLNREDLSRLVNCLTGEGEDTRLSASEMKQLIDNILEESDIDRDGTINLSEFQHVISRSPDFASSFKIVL
Sequence of Cytochrome P450 2C19 (Homo sapiens) (P33261 whole entry, looked up): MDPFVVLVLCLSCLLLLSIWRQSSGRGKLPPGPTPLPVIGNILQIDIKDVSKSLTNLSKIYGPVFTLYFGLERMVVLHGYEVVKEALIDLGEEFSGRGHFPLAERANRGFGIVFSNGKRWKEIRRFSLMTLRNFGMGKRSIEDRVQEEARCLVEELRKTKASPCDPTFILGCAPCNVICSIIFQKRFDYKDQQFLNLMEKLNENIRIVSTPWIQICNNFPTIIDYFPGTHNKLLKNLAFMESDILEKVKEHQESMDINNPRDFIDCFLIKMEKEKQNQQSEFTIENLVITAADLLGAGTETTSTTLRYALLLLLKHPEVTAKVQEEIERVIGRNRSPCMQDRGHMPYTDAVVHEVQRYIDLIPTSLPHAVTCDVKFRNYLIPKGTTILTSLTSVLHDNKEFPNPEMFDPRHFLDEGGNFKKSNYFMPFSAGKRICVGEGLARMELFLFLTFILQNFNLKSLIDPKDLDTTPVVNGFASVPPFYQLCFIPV
Sequence of Ubiquitin carboxyl-terminal hydrolase 1 (Homo sapiens) (O94782 whole entry, looked up): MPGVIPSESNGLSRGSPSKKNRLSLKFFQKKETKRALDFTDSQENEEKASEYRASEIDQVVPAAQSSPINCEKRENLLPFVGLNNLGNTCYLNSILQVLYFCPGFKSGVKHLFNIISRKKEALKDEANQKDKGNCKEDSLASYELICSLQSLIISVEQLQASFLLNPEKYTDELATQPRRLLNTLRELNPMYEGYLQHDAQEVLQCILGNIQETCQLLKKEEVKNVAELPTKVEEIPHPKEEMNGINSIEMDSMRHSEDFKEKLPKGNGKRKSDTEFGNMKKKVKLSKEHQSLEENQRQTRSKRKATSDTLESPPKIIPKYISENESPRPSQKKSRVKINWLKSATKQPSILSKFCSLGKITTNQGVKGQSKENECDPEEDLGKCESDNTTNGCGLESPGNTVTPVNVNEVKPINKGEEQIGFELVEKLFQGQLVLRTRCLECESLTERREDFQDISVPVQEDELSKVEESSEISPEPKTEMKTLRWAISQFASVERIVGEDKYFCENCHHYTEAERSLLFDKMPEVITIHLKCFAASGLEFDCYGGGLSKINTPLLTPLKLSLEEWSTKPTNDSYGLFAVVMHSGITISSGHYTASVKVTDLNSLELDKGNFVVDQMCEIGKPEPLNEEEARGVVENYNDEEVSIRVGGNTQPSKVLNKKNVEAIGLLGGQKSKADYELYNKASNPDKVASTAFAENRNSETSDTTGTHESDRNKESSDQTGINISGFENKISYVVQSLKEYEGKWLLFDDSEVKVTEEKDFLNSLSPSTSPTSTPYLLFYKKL
Sequence of 3',5'-cyclic-AMP phosphodiesterase 4B (Homo sapiens) (Q07343 whole entry, looked up): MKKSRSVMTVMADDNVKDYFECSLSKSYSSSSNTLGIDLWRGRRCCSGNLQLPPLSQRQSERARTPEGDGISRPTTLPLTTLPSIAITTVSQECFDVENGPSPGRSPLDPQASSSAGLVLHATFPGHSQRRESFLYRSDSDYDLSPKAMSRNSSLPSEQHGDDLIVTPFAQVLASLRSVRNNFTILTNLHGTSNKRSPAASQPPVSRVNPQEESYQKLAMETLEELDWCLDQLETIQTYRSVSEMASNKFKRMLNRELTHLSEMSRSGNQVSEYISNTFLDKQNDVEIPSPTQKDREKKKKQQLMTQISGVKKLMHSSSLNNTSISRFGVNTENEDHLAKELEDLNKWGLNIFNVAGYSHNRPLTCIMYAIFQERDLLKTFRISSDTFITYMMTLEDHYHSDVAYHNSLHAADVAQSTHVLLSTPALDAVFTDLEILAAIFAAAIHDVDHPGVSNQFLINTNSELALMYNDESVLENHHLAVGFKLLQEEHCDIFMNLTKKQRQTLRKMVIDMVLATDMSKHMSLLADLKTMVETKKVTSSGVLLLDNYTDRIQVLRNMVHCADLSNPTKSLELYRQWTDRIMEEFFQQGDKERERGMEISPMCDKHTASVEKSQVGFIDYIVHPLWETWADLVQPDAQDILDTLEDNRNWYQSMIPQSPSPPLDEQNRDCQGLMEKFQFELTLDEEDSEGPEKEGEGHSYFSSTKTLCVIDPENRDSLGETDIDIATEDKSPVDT
Sequence of Glucocorticoid receptor (Homo sapiens) (P04150 whole entry, looked up): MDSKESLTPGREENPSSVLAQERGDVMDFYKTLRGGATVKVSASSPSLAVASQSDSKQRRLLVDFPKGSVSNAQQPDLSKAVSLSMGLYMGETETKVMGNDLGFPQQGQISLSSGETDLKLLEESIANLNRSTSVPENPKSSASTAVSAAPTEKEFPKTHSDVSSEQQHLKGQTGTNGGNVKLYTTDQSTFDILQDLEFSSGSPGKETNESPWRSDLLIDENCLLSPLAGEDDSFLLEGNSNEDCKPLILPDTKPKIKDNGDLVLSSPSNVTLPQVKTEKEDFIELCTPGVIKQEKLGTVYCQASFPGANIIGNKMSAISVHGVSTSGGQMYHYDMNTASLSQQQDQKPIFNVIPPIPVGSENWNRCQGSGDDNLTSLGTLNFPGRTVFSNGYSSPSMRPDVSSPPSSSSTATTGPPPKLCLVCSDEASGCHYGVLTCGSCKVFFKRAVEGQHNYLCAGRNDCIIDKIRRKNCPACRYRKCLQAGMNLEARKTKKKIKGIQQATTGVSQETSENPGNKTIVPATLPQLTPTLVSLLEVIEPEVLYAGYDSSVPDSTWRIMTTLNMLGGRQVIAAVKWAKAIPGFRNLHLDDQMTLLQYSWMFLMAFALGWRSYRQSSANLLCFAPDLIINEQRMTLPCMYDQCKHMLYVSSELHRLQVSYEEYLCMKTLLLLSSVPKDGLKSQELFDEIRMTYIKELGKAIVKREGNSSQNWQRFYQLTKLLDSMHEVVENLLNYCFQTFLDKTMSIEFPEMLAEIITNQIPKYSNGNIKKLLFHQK
Sequence of Cytochrome P450 2D6 (Homo sapiens) (P10635 whole entry, looked up): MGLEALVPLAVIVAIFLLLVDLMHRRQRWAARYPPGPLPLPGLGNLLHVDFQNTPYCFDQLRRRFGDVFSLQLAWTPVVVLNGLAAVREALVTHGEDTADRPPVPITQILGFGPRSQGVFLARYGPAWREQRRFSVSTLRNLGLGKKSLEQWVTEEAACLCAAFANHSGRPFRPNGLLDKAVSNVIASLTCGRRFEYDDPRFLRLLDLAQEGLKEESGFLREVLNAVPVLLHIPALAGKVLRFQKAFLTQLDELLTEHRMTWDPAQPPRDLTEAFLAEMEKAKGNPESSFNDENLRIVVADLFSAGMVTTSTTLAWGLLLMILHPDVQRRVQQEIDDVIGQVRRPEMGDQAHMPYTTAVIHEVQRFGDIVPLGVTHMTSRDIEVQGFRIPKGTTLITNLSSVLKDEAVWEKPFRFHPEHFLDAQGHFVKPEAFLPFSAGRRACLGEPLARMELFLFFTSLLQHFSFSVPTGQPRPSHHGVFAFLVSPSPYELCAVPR
Sequence of Lysosomal acid glucosylceramidase (Homo sapiens) (P04062 whole entry, looked up): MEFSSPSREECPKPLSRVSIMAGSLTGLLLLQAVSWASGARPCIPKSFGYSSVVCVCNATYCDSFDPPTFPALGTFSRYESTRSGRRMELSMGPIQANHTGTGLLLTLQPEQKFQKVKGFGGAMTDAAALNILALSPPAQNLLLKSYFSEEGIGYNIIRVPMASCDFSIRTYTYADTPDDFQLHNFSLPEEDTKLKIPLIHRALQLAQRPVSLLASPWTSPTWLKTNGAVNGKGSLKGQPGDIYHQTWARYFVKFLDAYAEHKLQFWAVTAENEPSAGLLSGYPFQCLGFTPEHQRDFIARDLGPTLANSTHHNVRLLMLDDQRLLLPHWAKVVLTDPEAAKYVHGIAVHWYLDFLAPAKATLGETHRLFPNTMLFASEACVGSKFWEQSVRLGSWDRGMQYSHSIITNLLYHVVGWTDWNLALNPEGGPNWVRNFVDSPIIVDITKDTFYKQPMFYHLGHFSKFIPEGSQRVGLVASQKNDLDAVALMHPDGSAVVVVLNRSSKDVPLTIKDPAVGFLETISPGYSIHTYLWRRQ
Sequence of Glutathione peroxidase 1 (Homo sapiens) (P07203 whole entry, looked up): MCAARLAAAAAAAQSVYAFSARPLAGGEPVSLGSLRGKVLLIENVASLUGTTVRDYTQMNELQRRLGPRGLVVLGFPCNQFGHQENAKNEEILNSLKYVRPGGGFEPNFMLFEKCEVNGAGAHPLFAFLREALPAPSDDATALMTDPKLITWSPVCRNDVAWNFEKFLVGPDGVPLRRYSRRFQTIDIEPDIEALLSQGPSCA
Sequence of Cytochrome P450 1A2 (Homo sapiens) (P05177 whole entry, looked up): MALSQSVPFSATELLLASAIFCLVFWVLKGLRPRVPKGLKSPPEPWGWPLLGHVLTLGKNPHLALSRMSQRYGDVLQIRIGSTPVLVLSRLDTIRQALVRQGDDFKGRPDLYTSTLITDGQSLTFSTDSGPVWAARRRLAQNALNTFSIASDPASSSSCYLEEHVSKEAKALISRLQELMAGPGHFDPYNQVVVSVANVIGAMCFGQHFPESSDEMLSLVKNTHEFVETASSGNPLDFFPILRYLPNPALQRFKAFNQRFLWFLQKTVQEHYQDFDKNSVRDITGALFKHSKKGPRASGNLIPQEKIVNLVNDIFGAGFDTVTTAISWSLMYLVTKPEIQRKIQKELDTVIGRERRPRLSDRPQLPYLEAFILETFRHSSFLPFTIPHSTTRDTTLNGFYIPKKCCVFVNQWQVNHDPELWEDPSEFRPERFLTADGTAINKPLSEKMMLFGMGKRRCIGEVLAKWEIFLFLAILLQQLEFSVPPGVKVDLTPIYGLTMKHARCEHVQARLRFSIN

Consider `Cc1cccc(CNc2ncnc3ccc(-c4ccoc4)cc23)c1`, for which the activity change, negative = inhibition in [1] is -19.9% (inactive); in test [2], -14.2% (inactive). Moreover, in [3], the activity, negative = inhibition was -30% (inactive). Also, the results for the Potency in [4] and in [6] were > 46 µM (inactive) and 7.94 µM (active), respectively. For the same compound, the result in [5], in [7] and in test [8] was inactive. The Potency entry in test [9], in [10] and in test [11] was “inactive” throughout.
On to `Cc1noc(C)c1C(=O)N1CCC2(CCCN(C(c3ccccc3)c3ccccc3)C2)CC1`, for which the Potency in test [12] was > 11.4 µM (inactive); in test [15], 2 µM (active). In addition, the Potency entry in test [13], in test [14], in test [10] and in test [11] was “inactive” throughout. Further, the activity, negative = inhibition in test [3] is -11.6% (inactive). For the same compound, the result in [5] was inactive. Moreover, the remaining parasite growth % (stronger effect = lower value) in [16] came out at 18.5%. The remaining proliferation (% of control), lower = more inhibition in test [17] worked out at 10.2%.
With `CN(C)C(=O)c1ccc(-c2cc[nH]c(=O)c2N)cc1`, the Potency result in [10] and in test [18] was “inactive” throughout.
For `Fc1cc(Nc2nc(-c3ccncc3)nc3ccccc23)ccc1-c1ccc2[nH]ncc2c1`, the Potency entry in test [10] and in test [18] was “inactive” in each case.
Consider `Cc1ccsc1CN(C)c1ncnc2ccc(-c3ccc([C@@H](C)O)o3)cc12`, for which the Potency entry in [10] was “inactive”. Moreover, the Potency in test [18] was 6.49 µM (active).
Take `Cc1cccc(-c2ccc3ncnc(NCc4cccs4)c3c2)c1`: the Potency entry in test [10] is “inactive”. Besides, the Potency in test [18] was 10 µM (active).
Turning to `COc1cc(Nc2nc(-c3ccncc3)nc3ccccc23)ccc1N1CCN(C)CC1`, in test [10], the Potency entry is “inactive”. In test [18], the Potency is 17 µM (active).
On to `CC(=O)Nc1sc2c(c1-c1ccc(N3CCN(C)CC3)cc1)CCNC2`, for which the Potency entry in test [10] and in test [19] was “inactive” in each case.
